Bioassay records from PubChem BioAssay.
Shown is part of a subset that was picked to be rich in hits.
Dicer processing: human Dicer pre-microRNA cleavage inhibition; Q9UPY3; cat-ELCCA pre-miR-21 Dicer processing, chemiluminescence; hits give high values; z-score at 25 µM; actives 6% (n = 47,000); in the data active = z-score above about 3, passing the limit was not always enough;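 also: plate controls were vehicle for no effect and no enzyme for full effect; higher signal means more uncleaved substrate so more Dicer inhibition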
Numbers without * were called inactive.

SMILES | Dicer processing
COc1ccc(-c2c(C)oc3cc(O)cc(O)c3c2=O)cc1OC | 2
COc1ccc(C2/C(=C(\O)c3ccc(F)cc3)C(=O)C(=O)N2Cc2cccnc2)cc1 (stereo not given) | -2.4
COC(=O)C(C)OC(=O)c1ccc(Oc2nc(N(C)C)nc(N(C)C)n2)cc1 (stereo not given) | -1.5
COc1cccc(Oc2c(C(F)(F)F)oc3cc(OC(=O)N4CCOCC4)ccc3c2=O)c1 | 1.3
CC(C)S(=O)(=O)C/C(N)=N/OC(=O)c1cc(Cl)cc(Cl)c1 | 5.4*
Cc1ccc(C(=O)CC2(O)C(=O)N(Cc3ccccc3)c3ccc(Br)cc32)s1 (stereo not given) | 3.6*
COc1ccc(C2Oc3c(OC)cccc3C3CC(c4cc(OC)ccc4O)=NN32)c(OC)c1 (stereo not given) | 2.8
Nc1cccc(-c2nc3ccccc3[nH]2)c1 | -0.02
O=C1Nc2ccccc2C1=Nc1ccc(Cc2ccc(N=C3C(=O)Nc4ccccc43)cc2)cc1 | 3.9*
CC1(C)CC(=O)C2=C(C1)Nc1nc(-c3cccc(Cl)c3)nn1C2c1ccc2c(c1)OCO2 (stereo not given) | 2.2
Cc1ccccc1-n1c(N)cc(=O)n(Cc2ccco2)c1=O | 1.4
O=C(O)CCC(NC(=O)OCc1ccccc1)C(=O)O (stereo not given) | 0.24
O=C(O)COc1ccc2c(c1)oc(=O)c1ccccc12 | 0.04
CCOc1ccc2c(c1)CN(c1cc(C)ccc1C)CO2 | 7.5
Cc1nc2nc(C(F)(F)F)[nH]n2c(=O)c1Cc1ccc(C(C)C)cc1 | -0.64
O=C1c2cc3ccccc3cc2C(=O)C1c1ccccc1 | 4*
C/S(=N\S(=O)(=O)c1cccc2nsnc12)c1ncc(C(F)(F)F)cc1Cl (stereo not given) | -0.78
Cc1ccc(S(=O)(=O)Oc2ccc(Cl)cc2Sc2cc(Cl)ccc2OS(=O)(=O)c2ccc(C)cc2)cc1 | -0.69
NN/C(N)=N/C(N)=Nc1ccc(F)cc1 | 3*
CN(C)CCCOC(=O)c1cc2ccccc2o1 | 0.59
C/C(Cc1nnn(-c2cc(C)on2)n1)=N\OC(=O)Nc1ccc(Cl)cc1 | 0.71
Cc1cc(S(=O)(=O)Nc2ccnn2C)c(C)cc1Cl | 0.05
CCOc1ccc(N2CC(O)=C(c3nc4ccccc4c(=O)[nH]3)C2=N)cc1 | 1.1
Cn1c(-c2ccc(Cl)cc2)cnc1NCc1ccccc1F | 3.2*
Cc1cc(Nc2cccc(O)c2)c2cccc(C)c2n1 | 1
SMILES | Dicer processing
COc1nc(C)nc(NC(=O)Nc2sc(=S)n(C)c2C)n1 | -0.05
c1ccc2c(CC3=NCCN3)cccc2c1 | 2.7
CN(C)S(=O)(=O)n1nc(/C=C/c2ccccc2Cl)nc1-c1ccccc1O | 8.1*
O=C(Cn1nnc2sc3c(c2c1=O)CCCC3)Nc1ccc(F)c(Cl)c1 | 3.6*
O=c1oc(-c2ccccc2)nc2sc3c(c12)CCCC3 | 0.54
N#C/C(=C\c1ccc(-c2cc(C(F)(F)F)cc(C(F)(F)F)c2)o1)C(=O)NCCc1c[nH]c2ccccc12 | -0.31
COC(=O)c1ccc(OC(=O)c2sc3ccccc3c2Cl)cc1 | -0.85
CCc1ccc(CNCc2ccc3c(c2)OCO3)cc1 | 1.6
COc1ccc(C2Nc3ccccc3-c3cc(C)nn32)cc1OC (stereo not given) | 3
Clc1ccc(Cc2nn3c(-c4ccccc4)nnc3s2)cc1 | 1.5
CSc1sc(-c2ccno2)c(-c2ccccc2)c1C#N | 1.2
Cn1c(=O)c2c(nc(NCCc3ccccc3)n2Cc2ccccc2F)n(C)c1=O | -0.97
COc1ccc(-c2coc3cc4oc(=O)c5cc(OC)ccc5c4cc23)cc1 | 3.8*
O=C(O)c1cccc2cccc(S(=O)c3cccc4ccccc34)c12 (stereo not given) | -2.3
COc1ccccc1OCCSc1nnc2[nH]c(=O)cc(N)n12 | 1.9
CC1=C(C(=O)OC2CCCC2)C(c2cccc(C)c2)C2=C(CCCC2=O)N1 (stereo not given) | -2
CS/C(=N/S(=O)(=O)c1ccc(-n2nc(C(F)(F)F)cc2-c2cccs2)cc1)NNC(=O)Nc1ccccc1 | 4.4*
Cc1cc(C)n(-c2ccc(Sc3ccc(Cl)cc3)nn2)n1 | -2
COC(=O)/C(=C\N(C)C)Sc1cc(C)c(Cl)cc1C | -0.82
COC(=O)c1sc(N2C(=O)c3oc4cc(C)c(C)cc4c(=O)c3C2c2ccc(O)cc2)nc1C (stereo not given) | 0.39
COCCOC(=O)C1=C(C)NC2=C(C(=O)CC(c3cccs3)C2)C1c1ccc(O)cc1 (stereo not given) | 3*
COCCOc1cc(C)nc(N2CCOCC2)n1 | 1.1
Cc1onc(-c2c(Cl)cccc2Cl)c1C(=O)NNc1c(Cl)cc(Cl)cc1Cl | 4.4
O=C(O)c1ccc(N2C(=O)C3C4C=CC(CO)(O4)C3C2=O)cc1 (stereo not given) | -2
CCOC(=O)c1cc2c(N3CCOCC3)nccc2nc1C(F)(F)F | -1.7
SMILES | Dicer processing
COc1ccc(C2OC(c3ccc(Br)cc3)=NN2C(C)=O)cc1 (stereo not given) | -2.5
CCC12CN3CC(CC)(CN(C1)C3c1ccc(Br)cc1)C2=O (stereo not given) | -0.08
CCOC(=O)c1ccc2c3c(onc13)-c1ccccc1C2=O | -1.1
CNC(=S)NNC(=O)CN1C(=O)CSc2ccc(C(F)(F)F)cc21 | -0.71
O=C(NC(=O)c1c(Cl)cccc1Cl)Oc1cc(C(F)(F)F)cc(C(F)(F)F)c1 | -0.98
Cn1c2ccccc2c2nnc(SCCCn3c(=O)[nH]c4ccccc43)nc21 | 2.5
